Experimental data from PMC13494018.

B1: design_376_bf9d4634-8475-4fdb-a175-1db49a23bdcd_2226_dldesign_0_cycle1_af2pred (protein)
chain: KYKEEAKKKTEEELEKAAKAVSKENAPKVEKVKKEALKALEEDFSKAAEIIRNFAKEEKENHDVVKKYAAKASEALYEARAAKEVEER
B2: design_376_bf9d4634-8475-4fdb-a175-1db49a23bdcd_2407_dldesign_0_cycle1_af2pred (protein)
chain: MEEEEKKKKEEAKKLAKELGNLLIEAFDADVEDEEKGEEKLKEAKKLAKELKKLDPELGKKAEKRIKRFEESMKIAKELKEK
B3: design_376_bf9d4634-8475-4fdb-a175-1db49a23bdcd_800_dldesign_0_cycle1_af2pred (protein)
chain: AKAELEKLKKEAAKHRQEMYFYGKASAKLGPKYKAEYEEHYAKALEAAKKIKELDPEEGKKYEEIVLKTKKRLEKEL
B4: design_376_bf9d4634-8475-4fdb-a175-1db49a23bdcd_1330_dldesign_0_cycle1_af2pred (protein)
chain: AVEEKLKEYTKKAEEYIEKLEKLDPEKAKELRKELEEAKKLTPEEALKKVKEIAAKASEAYYQAKAEEDAKK
B5: design_376_bf9d4634-8475-4fdb-a175-1db49a23bdcd_1125_dldesign_0_cycle1_af2pred (protein)
chain: VEEAAKKAKEKVKEVAEKATKEAPETADIAKALAENAEKKIDELAKKGAPKEALEKAAEKAIKTIKAVKKSALELK
B6: design_376_bf9d4634-8475-4fdb-a175-1db49a23bdcd_1727_dldesign_0_cycle1_af2pred (protein)
chain: STEEAIKKALEMAEKIAKATPETGAEATKIRDELLEYIAEFAEKGTVEGTKAVAEALREQAEKASPEAAKSLRAAARFAEALAKAKA
B7: design_376_bf9d4634-8475-4fdb-a175-1db49a23bdcd_2229_dldesign_0_cycle1_af2pred (protein)
chain: MAEKIKKAITEAREKYADARGYAYAAKKDPKFLPEAVKAADAAAAAWEALAKLDPANKAIYDANAAKAKAIGDAAKAAL
B8: design_376_bf9d4634-8475-4fdb-a175-1db49a23bdcd_2363_dldesign_0_cycle1_af2pred (protein)
chain: AEEEAKQKELIKEMARHIQEAREYRNAAEKLPEKKEEYVKKALEHVEKALEAAEELIKNPKYKEYGEKGKKRAEEVRKKIEEVK
B9: design_596_3e5f537c-0703-45f0-993f-ff416531349a_338_dldesign_0_cycle1_af2pred (protein)
chain: GSMEEKKKKEVEEAEKEAEKILEKAKKEAEKAAKKSPAQAVEVALEALSELKYLGSKYPEKAEEFEKRGRELVEEYKKKAE
B10: design_376_bf9d4634-8475-4fdb-a175-1db49a23bdcd_1417_dldesign_0_cycle1_af2pred (protein)
chain: MEEDEKKVEEVKKRGKEVAEKAKKSTPEEAEELRKEFTRYAAEVGGKASPEARNKIQEIRAEANGEIALAIIKKK
B11: design_596_3e5f537c-0703-45f0-993f-ff416531349a_46_dldesign_0_cycle1_af2pred (protein)
chain: KYKELLKKAKELYEKAIAAAGDPAKAAAELKKANAAFTDALAEARAESKENFKKVRKEYGELKAKYEAAKAAA
B12: design_376_bf9d4634-8475-4fdb-a175-1db49a23bdcd_1182_dldesign_0_cycle1_af2pred (protein)
chain: EEEEKQKVKEEAAKNVEEAVEAAGELIAKHPELREKAYKLRKEAIRLSQEAGKAAEKDLEEGKKYLEESKEKVKEIKKLAEE
B13: design_376_bf9d4634-8475-4fdb-a175-1db49a23bdcd_1019_dldesign_0_cycle1_af2pred (protein)
chain: ILKEFAKLVSEAIKKATKADGLNGADIVWKEAEKSFKEVKEALKKGEEEAKKALEKAKERLEKAVEEAKKRGEA
B14: design_596_3e5f537c-0703-45f0-993f-ff416531349a_232_dldesign_0_cycle1_af2pred (protein)
chain: LKAEAAEKSAEARELIAEAETLAKNIKNLSKEEAKEALKVAEEALKKAKEAAKLMAKVGEEELGKKLLERAKKAYKETKEAVKKKLK
B15: design_376_bf9d4634-8475-4fdb-a175-1db49a23bdcd_2428_dldesign_0_cycle1_af2pred (protein)
chain: MEEAIKKLKEIAKKLKELSKEAEKLAKEYPKVKNEALKVSGYAETAADQAESALKNKEKAAEAAKWAEKRLEKVEKDLKEVKKKAK
B16: design_376_bf9d4634-8475-4fdb-a175-1db49a23bdcd_1609_dldesign_0_cycle1_af2pred (protein)
chain: AKEEARELAEKAYEAAKSTSEDLREDVEKDGIGPKAVKSISDNMIEWIEKVHEEVKVDEEAHKIAEEAIKYAKEEGEKNIELAKKR
B17: design_376_bf9d4634-8475-4fdb-a175-1db49a23bdcd_1954_dldesign_0_cycle1_af2pred (protein)
chain: MTAEEAIKKIEEAAEKASKELKEIGKKNPAVAAYAKAASERVKRRAKRAIKEIKEKGLTGVQAEGLAEAASYFAEDQAENAKKKAEEA
B18: design_376_bf9d4634-8475-4fdb-a175-1db49a23bdcd_2333_dldesign_0_cycle1_af2pred (protein)
chain: SEIAEKLAEWAEKAKASTREEAKAILDELLADEETKEYAELALEIVKDIAGEDAPAEAIGLALRIASDAAEA
B19: design_376_bf9d4634-8475-4fdb-a175-1db49a23bdcd_1020_dldesign_0_cycle1_af2pred (protein)
chain: MGKKIHDVVKKAAEEARKAAEKAGADGELVRKAAYTAGWYYIAGDEEEAKKIVELAKKAEPKFAKTVEELMKKALEAAKKALEE
B20: design_376_bf9d4634-8475-4fdb-a175-1db49a23bdcd_2064_dldesign_0_cycle1_af2pred (protein)
chain: SEKEEIIKRAKEVAERARKVAAEAKEIGPAALPVLNKATEARALANAARDLAEAGGNLEVAKEVLKEAEELLKKAEEELKKLKKE
B21: design_596_3e5f537c-0703-45f0-993f-ff416531349a_8_dldesign_0_cycle1_af2pred (protein)
chain: EEEEREKVIKKAKEVLDRNGKKALEYAKIVPEVAPEVEKTIKESRAEIEKAAGLSLEEAQKAAAAAVHKVQELRAEAYFLAEKKK
B22: design_376_bf9d4634-8475-4fdb-a175-1db49a23bdcd_869_dldesign_0_cycle1_af2pred (protein)
chain: REAALAAGAARLEAALAASPAAPAAAAALRAALEAGADAADVILAVQDVLAEAGAAKEDLSAAAKAAAEAVRLYS
B23: design_376_bf9d4634-8475-4fdb-a175-1db49a23bdcd_2406_dldesign_0_cycle1_af2pred (protein)
chain: HMEELEKLLKEAEKAAKEAAEAYKKDPAEGKKWASKARDLSIEAISLDPSAYEKAKEIAEKVAEVDPEAGKKIKAILERTYEALKRA
B24: design_376_bf9d4634-8475-4fdb-a175-1db49a23bdcd_1821_dldesign_0_cycle1_af2pred (protein)
chain: SNVKEANKKIDEATKLLVDARKAVYEKGKAAGPEVAAGAQKIIAGAVRGDVAPALADTPEVAALAKQMQAALDKAEKLENEAVKLLS
B25: design_596_3e5f537c-0703-45f0-993f-ff416531349a_73_dldesign_0_cycle1_af2pred (protein)
chain: AEKEKEAQKLLEEMVEYGEKKAKEAEKLNPKAGERIRRARERYEKYAKDPEKAKQYVEALKEYADHVVEAAKK
B26: design_376_bf9d4634-8475-4fdb-a175-1db49a23bdcd_1294_dldesign_0_cycle1_af2pred (protein)
chain: SVKENTKEAAKKLEEKYGAEFAKIGPEYAAKMAAAAKEAAKKPTSADAIILMRDAYDELKKEADAALAAA
B27: design_376_bf9d4634-8475-4fdb-a175-1db49a23bdcd_1797_dldesign_0_cycle1_af2pred (protein)
chain: AADEAKAKAKAALDAAAAAAAKVDPKKAPEVKARAAKAKATLDKLYADFKDDPEIATEVANIFLKGAEALLKEIKAA
B28: design_376_bf9d4634-8475-4fdb-a175-1db49a23bdcd_1192_dldesign_0_cycle1_af2pred (protein)
chain: GTEKTKKISDHLRKAVSAAKKAVAIAKKAGIGEEMQKTFSELRDAVVDGDLEKAKEYAKKLLELGKKVPEAYEYAKEAAEEALKAVE
B29: design_376_bf9d4634-8475-4fdb-a175-1db49a23bdcd_1553_dldesign_0_cycle1_af2pred (protein)
chain: HEEAEKAIEKAKEYFKELVKELEKLDPKAGAKMKELAEKGKKVLERMKEYSPEDVKETAESIMKGAEKEFEKLKKEAEA
B30: design_376_bf9d4634-8475-4fdb-a175-1db49a23bdcd_1228_dldesign_0_cycle1_af2pred (protein)
chain: DAALKALATKLQEEGLAWADKAYEAMQIIDPKEAPKVASDILRDFARANKLYAEDPAKGAAALAAARAKVEAIVALAKKVS
B31: design_376_bf9d4634-8475-4fdb-a175-1db49a23bdcd_2251_dldesign_0_cycle1_af2pred (protein)
chain: GAASAAEEAKGHAIAAEAYALSGKKKEEALEDAKKAGEYAKKATPEYQAAVKKLFEKKVERVKAKPESAETAEKMKALFEEVVA
B32: design_376_bf9d4634-8475-4fdb-a175-1db49a23bdcd_2272_dldesign_0_cycle1_af2pred (protein)
chain: AEEYLKEAKKYLEEAKKVAEKNPKAKPAYERGKKKYEEYLKKAKETGDYEEYAKKAYIAADQALEHAEFIAK
B33: design_376_bf9d4634-8475-4fdb-a175-1db49a23bdcd_2125_dldesign_0_cycle1_af2pred (protein)
chain: SPYQKKLEEEAEEIIARARKLAEEAREAAKKAGPKIKSLADEAISYAAIARSLARDGVKYGEKYLELAKEELAKAEELAKEAVKLAKE
B34: design_376_bf9d4634-8475-4fdb-a175-1db49a23bdcd_2270_dldesign_0_cycle1_af2pred (protein)
chain: SMAREKARKESEELRELVKKAREIAKEAKEKAKEKGPEAQKIAKEAAKEAAKAVWYFPDKEKSEKALQKAEELLKEI
B35: design_376_bf9d4634-8475-4fdb-a175-1db49a23bdcd_888_dldesign_0_cycle1_af2pred (protein)
chain: GVVEKAKKISEAVRAEHKAKATTKLAKADPSQAAAAKAAAEEAKKAAEKAEEADKETAKAAKAAGKEAEAAAKA
B36: design_376_bf9d4634-8475-4fdb-a175-1db49a23bdcd_1567_dldesign_0_cycle1_af2pred (protein)
chain: SAEEEIKKKAKELEKAGAAALFELADASKEEAPKYAAKIDKAIADLKALGKAATPELGKELFAKADKLQATRDRIMEDIES
B37: design_376_bf9d4634-8475-4fdb-a175-1db49a23bdcd_2298_dldesign_0_cycle1_af2pred (protein)
chain: GLEEKAKKAVEKAKEYLKKAKAAMEKGDYKSALAYAEQAIHAATAAIKIAKEDPSLKELEEEAKKILEEAKKLLEEAEKKL
B38: design_376_bf9d4634-8475-4fdb-a175-1db49a23bdcd_746_dldesign_0_cycle1_af2pred (protein)
chain: MEKAEEMGERLIEAVKESPEKAREVAEEMVRRAKEGDVEEAAAIAQAVAEAYAVAVKENKEAAEIVREALREVQEIGRKKR

Target: VTCN1, Q7Z7D3
Sequence (Q7Z7D3 whole entry): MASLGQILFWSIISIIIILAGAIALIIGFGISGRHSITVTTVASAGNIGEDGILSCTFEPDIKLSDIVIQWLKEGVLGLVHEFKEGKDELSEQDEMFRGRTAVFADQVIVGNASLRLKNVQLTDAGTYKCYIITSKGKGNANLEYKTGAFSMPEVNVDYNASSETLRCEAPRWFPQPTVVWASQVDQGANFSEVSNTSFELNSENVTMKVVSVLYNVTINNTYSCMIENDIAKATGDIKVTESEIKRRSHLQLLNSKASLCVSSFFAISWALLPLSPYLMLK

Binding in a display sort, inactive:
B1 not found, B2 not found, B3 not found, B4 not found, B5 not found, B6 not found, B7 not found, B8 not found, B9 not found, B10 not found, B11 not found, B12 not found, B13 not found, B14 not found, B15 not found, B16 not found, B17 not found, B18 not found, B19 not found, B20 not found, B21 not found, B22 not found, B23 not found, B24 not found, B25 not found, B26 not found, B27 not found, B28 not found, B29 not found, B30 not found, B31 not found, B32 not found, B33 not found, B34 not found, B35 not found, B36 not found, B37 not found, B38 not found
